A selection: hits, their analogues and other compounds. The true share with any hit is near 1.1%.
CBFb-RUNX1 inh: CBF-beta/RUNX1 interaction disruption. Q01196+Q13951. AlphaScreen CBFb-His/RUNX1-biotin binding, biochemical. Potency, µM (series often up to 59.8 µM), without a hit: at the top dose activity, negative = inhibition, hits mostly inhibitors. 230,000 tested, under 10 active. AID 1477; further: % of control where 0% means no effect
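Interaction loss through any mechanism counts as activity. Pre-formed complex of His-CBF-beta and biotin-RUNX1 (30 nM apiece) is incubated with compound 15 min, then with 50 ng nickel and 50 ng streptavidin beads for 90 min before AlphaScreen detection.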
HTT cytoprotect: cytoprotection in Huntington HTT-Q103 PC12 cell model; AID 1471; Potency, µM (top dose mostly 56.4 µM), for the others: cytoprotection (ATP increase), most hits filed as activators; hit rate 0.14% among 230,000; PC12 HTT-Q103 induced, cytoprotection, ATP luminescence, 40 h; further: potency means the concentration at half of the fitted maximal effect; % of control where 0% means no effect; nearly all actives have a fitted effect of over 45% in size
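Quantitative HTS on tebufenozide-induced (100 nM) PC12 cells expressing HTTQ103 exon 1–GFP; compounds tested as a concentration series; survival measured via cellular ATP.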
HttQ103 aggreg: mutant huntingtin aggregation inhibition; hit rate 1.1% among 220,000; Potency, µM (highest dose often 46.1 µM), inactives show at the top dose activity change, negative = inhibition, usual class: inhibitors; PC12 HttQ103-GFP aggregates, Acumen cytometry, 40 h; further: potency means the concentration at half of the fitted maximal effect; on the % scale 0 is the no-effect control and ±100 the full control effect; nearly all actives have a fitted effect of over 60% in size
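Inducible Q103 Huntingtin exon 1–GFP PC12 line, 1500 cells/well in phenol red free DMEM with 5% equine and 5% calf serum. Tebufenozide 100 nM induced expression; compounds titrated; aggregates quantified by cytometry.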
LMNA splice mod: LMNA splicing modulation | HeLa LMNA splicing GFP/RFP minigene ratio, 48 h | Potency, µM (titrated, usually from 46.1 µM), without a hit: at the highest dose ratio change, negative = inhibition, hits mostly inhibitors | hit rate 0.01% among 200,000 | AID 1487; active means well fitted inhibition curve with a large enough effect in the signal ratio, with a control signal flat, not every such curve was filed as active; inconclusive means small, poorly fitted or top-dose-only effect, or effect the other way, or a change in a side signal; the % refers to the signal ratio; further: potency means the concentration at half of the fitted maximal effect; on the % scale 0 is the no-effect control and ±100 the full control effect
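Read-out is the ratio of GFP to DsRed2 object intensity, acquired by 488 nm laser-scanning cytometry on HeLa lamin A-EGFP minigene reporter cells. Compound incubation 48 hrs at 37 °C in Opti-MEM with 2% FBS; DMSO 0.5% final.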
NPSR antagonist: antagonists of human neuropeptide S receptor cAMP signaling; Q6W5P4; CHO-NPSR cells, cAMP TR-FRET, antagonist mode; Potency, µM (titrated, usually from 38.3 µM), for inactives: at the top dose activity change, negative = inhibition, actives largely listed as inhibitors; hit rate 1% among 220,000; further: potency means the concentration at half of the fitted maximal effect; on the % scale 0 is the no-effect control and ±100 the full control effect; nearly all actives have a fitted effect of over 50% in size
Target sequence (Q6W5P4 whole entry, looked up): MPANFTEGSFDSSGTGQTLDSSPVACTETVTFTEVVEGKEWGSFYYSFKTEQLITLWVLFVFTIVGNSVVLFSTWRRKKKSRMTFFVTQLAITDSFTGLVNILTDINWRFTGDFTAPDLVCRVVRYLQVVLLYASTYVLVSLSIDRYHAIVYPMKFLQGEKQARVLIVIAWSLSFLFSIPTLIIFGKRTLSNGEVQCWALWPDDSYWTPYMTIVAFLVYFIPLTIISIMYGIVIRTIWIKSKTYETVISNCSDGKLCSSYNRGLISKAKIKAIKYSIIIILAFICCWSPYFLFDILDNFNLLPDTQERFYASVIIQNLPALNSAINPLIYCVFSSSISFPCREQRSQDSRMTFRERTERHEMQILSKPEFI
MBNL1-CUG inh: blocks human MBNL1 binding to CUG repeat RNA | hit rate 0.036% among 280,000 | TR-FRET MBNL1-His/biotin-(CUG)12 binding, 665/545 ratio | Potency, µM (series often up to 57.5 µM), for inactives: at the top dose activity change, negative = inhibition, actives largely listed as inhibitors | Q9NR56; active means well fitted inhibition curve with a large enough effect in the signal ratio, with a control signal flat, not every such curve was filed as active; inconclusive means small, poorly fitted or top-dose-only effect, or effect the other way, or a change in a side signal; inactive means no such curve, though single readings can be large or run the other way; the % refers to the signal ratio; further: potency means the concentration at half of the fitted maximal effect; on the % scale 0 is the no-effect control and ±100 the full control effect
Target sequence (Q9NR56 whole entry, looked up): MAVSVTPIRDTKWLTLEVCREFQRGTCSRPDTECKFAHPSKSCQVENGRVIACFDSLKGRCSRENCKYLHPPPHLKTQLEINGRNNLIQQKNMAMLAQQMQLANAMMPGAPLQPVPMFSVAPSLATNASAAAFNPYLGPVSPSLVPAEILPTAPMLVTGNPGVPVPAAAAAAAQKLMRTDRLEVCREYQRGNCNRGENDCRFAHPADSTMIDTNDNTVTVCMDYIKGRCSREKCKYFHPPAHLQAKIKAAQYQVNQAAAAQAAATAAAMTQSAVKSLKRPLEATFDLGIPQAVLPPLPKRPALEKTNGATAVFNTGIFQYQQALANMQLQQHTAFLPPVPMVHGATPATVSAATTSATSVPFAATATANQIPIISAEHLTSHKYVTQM
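Inhibition of protein-RNA binding appears as loss of TR-FRET between terbium anti-His antibody on MBNL1-His and streptavidin-XL665 on biotin-(CUG)12. Activity is normalized to buffer-only and uninhibited-complex controls.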
Active calls of the source: *; ? = inconclusive; . = no result shown; [ ] = remark or other dose. Unless noted, the call rests on the fitted dose curve; in most records, active means well fitted curve in the direction sought with a large enough effect; inconclusive means small, poorly fitted or top-dose-only effect, or another doubt; inactive means no such curve, though single readings can be large; an effect the other way counts as inactive or inconclusive.

SMILES	CBFb-RUNX1 inh	HTT cytoprotect	HttQ103 aggreg	LMNA splice mod	NPSR antagonist	MBNL1-CUG inh
Cc1ccc(/C=c2\sc3n(c2=O)CN(c2ccc(Br)cc2)CN=3)o1	8.0%	-29.0%	30.7%	3.7%	-27.0%[46.1 µM]	?
COc1ccc(OC)c(NC(=O)CCc2c(C)nn(-c3ccc(N4CCCC4)nn3)c2C)c1	.	.	.	-3.5%[46 µM]	.	.
CCc1cc(-c2[nH]ncc2-c2ccc3c(c2)OCO3)c(O)cc1O	-26.8%	-24.2%	11.2µM*	?	-10.1%[46.1 µM]	-4.0%
O=C(c1ccc(Cl)c(Cl)c1)N1CCC(O)(CN2CCOCC2)CC1	0.0%	-16.1%	6.9%	1.9%[46 µM]	1.0%	-1.4%
COC(=O)c1c(NC(=O)Nc2ccc(Cl)cc2)sc(C)c1C	-1.2%	-10.2%	5.0%	13.5%	10µM*	10.7%
Oc1ccc(/C=C/c2ccc3ccccc3n2)cc1	29.4%	-54.3%[10 µM]	1.4%	12.6µM*	-15.1%	20.1%
COc1ccc(NC(=S)NC(=O)/C=C/c2ccco2)cc1	-15.3%	-3.0%	-8.3%	?	-29.9%	?
COc1ccc(NC2=CC(=O)CC(c3ccccc3)C2)c(OC)c1 (configuration not stated)	4.2%	-75.1%	-3.4%	1.2%	1.9%[46.1 µM]	2.7%
CCOc1ccc(/C=C/c2c([N+](=O)[O-])c(=O)n(C)c(=O)n2C)cc1	14.2%	7.94µM*	-18.5%	-17.3%[46 µM]	-10.7%	?
COc1ccc(NC(=S)NC(NC(=O)c2cccc(Cl)c2)C(Cl)(Cl)Cl)c([N+](=O)[O-])c1 (configuration not stated)	-13.2%	17.6%[10 µM]	28.2µM*	?	10µM*	?
CCCCCCCCCCCCCCNCCO	.	-3.5%	-10.2%	.	.	.
CC(C)Nc1nc(-c2cccnc2)nc(-c2ccccc2)c1C#N	.	.	.	.	.	2.0%
CC(C)C(=O)N1CCN(c2ccc(NC(=O)c3ccc([N+](=O)[O-])o3)cc2Cl)CC1	1.4%	-5.4%	18.0%	-24.3%[46 µM]	3.16µM*	?
Cc1cc(C)cc(NS(=O)(=O)c2ccc(N3CCCCS3(=O)=O)cc2)c1	.	.	.	-9.1%[46 µM]	.	.
N#Cc1cc2c(OCC(O)CN3CCN(C(c4ccccc4)c4ccccc4)CC3)cccc2[nH]1 (configuration not stated)	-21.4%	-137.8%	.	.	.	.
CCCCn1c(C)cc2c(c1=O)C1O[C@](c3ccc(OC)cc3)(Cc3cc(OC)c(OC)cc31)O2	.	.	.	.	.	-0.7%[11.5 µM]
c1ccc(COCCCc2cnc[nH]2)cc1	10.2%	-2.0%	.	.	.	.
O=C1C=C(Nc2ccc(O)cc2)C(=O)c2ccccc21	?	-26.6%[10 µM]	-8.7%[9.22 µM]	.	38.2%	?
CCOC(=O)CS(=O)(=O)c1nc(-c2ccccc2)cc(C(F)(F)F)n1	11.2%	?	-24.4%[9.22 µM]	?	10µM*	-2.6%
C=CCC(C)(Nc1ccccc1)C(=O)OCC (configuration not stated)	-1.6%	-12.2%	.	.	.	.
Cc1ccc(N2CN=c3s/c(=C\c4cccnc4)c(=O)n3C2)cc1	1.4%	-6.6%	10µM*	-7.5%	-0.1%[46.1 µM]	-9.3%
Cc1[nH]c2ccccc2c1/C=C/C(=O)c1ccncc1	-5.6%	3.98µM*	13.9%[9.22 µM]	.	-10.7%	?
CCOc1ccccc1N1CCN(C(=O)CCCN2C(=O)c3cccc4cccc(c34)C2=O)CC1	-10.5%	-16.3%[10 µM]	20µM*	?	?	?
C=CCNc1nc(-c2sc(NC(C)=O)nc2C)cs1	-9.0%	-33.8%	12.6µM*	-5.5%	-8.8%[46.1 µM]	20.5%
O=C1c2cccc(OCc3ccc(F)cc3)c2CCN1Cc1ccc(F)cc1	16.2%	30.5%[10 µM]	20µM*	?	-16.4%	1.9%
SMILES	CBFb-RUNX1 inh	HTT cytoprotect	HttQ103 aggreg	LMNA splice mod	NPSR antagonist	MBNL1-CUG inh
O=C(O)CSc1cccc[n+]1[O-]	2.5%	-10.8%	22.6%	11.3%	-2.4%[46.1 µM]	-2.5%
O=C(/C(=C/O)N=Nc1ccccc1)c1ccc(Cl)cc1	?	6.6%	?	?	?	2.3%
C[C@H]1[C@@H](OC(=O)CCC(=O)O)OC2OC3(C)CC[C@H]4[C@H](C)CC[C@@H]1[C@@]24OO3 (some centres not stated)	.	-97.3%	3.16µM*	.	.	.
CCOC(=O)c1c(NC(=O)/C=C/C(=O)O)sc(C)c1-c1ccc(C(C)(C)C)cc1	-29.6%	-196.5%	?	-7.4%[46 µM]	10µM*	2.7%
Cc1nc2ccccc2c(=O)n1/N=C/c1ccco1	15.8%	.	0.6%	.	6.4%	6.7%
CC(C)c1ccc2c(c1)CC[C@@H]1[C@@](C)(CN)CCC[C@@]21C	.	-80.6%	.	.	.	.
OC(COCc1ccc(Cl)cc1)CN1CCCCC1 (configuration not stated)	.	.	.	.	.	-10.2%
COc1cc(/C=C2/CCC/C(=C\c3cc(O)c(OC)c(Cl)c3)C2=O)cc(Cl)c1O	-22.7%	-96.3%	?	?	7.94µM*	14.0%
CCCNC(=O)OC[C@@H]1O[C@H](CCO/N=C(\C)CCN2CCCCc3nc(C)c(C)cc32)C=C[C@@H]1Oc1ccc(OC)cc1	9.8%[13.1 µM]	2.4%[10 µM]	.	.	.	.
CC#CCN1c2ccccc2[C@]23C[C@@H](C(=O)OC)N(C(=O)CC(C)C)C2=NC(C(=O)OC)=C(C(=O)OC)[C@H]13	10.7%[13.1 µM]	10.8%[10 µM]	.	8.4%[9.22 µM]	.	.
C=C(C(=O)OC)C(NC(=O)OC)c1ccccc1 (configuration not stated)	0.3%	2.2%	.	.	.	.
Nc1nc(N)c2nn(-c3ccc(C(=O)O)cc3)nc2n1	.	8.9%[10 µM]	.	.	.	.
Cc1ccc(O)c2ncccc12	.	-54.5%	?	.	.	.
Clc1ccc(-c2csc(=Nc3cccnc3)n2CCCn2ccnc2)cc1Cl	-23.3%	-17.5%[10 µM]	11.2µM*	?	-23.0%	26.1%
Cc1ccc(Cl)cc1NC1=C/C(=N\S(=O)(=O)c2cccs2)c2ccccc2C1=O	.	-95.8%[10 µM]	1.58µM*	?	?	?
N#CC(=C(/N)Sc1ccccc1N)/C(C#N)=C(\N)Sc1ccccc1N	.	25.7%	.	.	.	.

Screening results (PubChem BioAssay)
